The results in this text go back to ChEMBL document CHEMBL3988442, “University of Dundee, Small-Polar-MMV Screening Library” (2021).

Each structure is given as a SMILES string.

The first test concerns the target T1, Aspartate--tRNA(Asp/Asn) ligase (Mycobacterium tuberculosis (strain ATCC 25618 / H37Rv)) (UniProt P9WFW3). Further: in the data most compounds retested in dose-response had high values.
T1 sequence (whole entry): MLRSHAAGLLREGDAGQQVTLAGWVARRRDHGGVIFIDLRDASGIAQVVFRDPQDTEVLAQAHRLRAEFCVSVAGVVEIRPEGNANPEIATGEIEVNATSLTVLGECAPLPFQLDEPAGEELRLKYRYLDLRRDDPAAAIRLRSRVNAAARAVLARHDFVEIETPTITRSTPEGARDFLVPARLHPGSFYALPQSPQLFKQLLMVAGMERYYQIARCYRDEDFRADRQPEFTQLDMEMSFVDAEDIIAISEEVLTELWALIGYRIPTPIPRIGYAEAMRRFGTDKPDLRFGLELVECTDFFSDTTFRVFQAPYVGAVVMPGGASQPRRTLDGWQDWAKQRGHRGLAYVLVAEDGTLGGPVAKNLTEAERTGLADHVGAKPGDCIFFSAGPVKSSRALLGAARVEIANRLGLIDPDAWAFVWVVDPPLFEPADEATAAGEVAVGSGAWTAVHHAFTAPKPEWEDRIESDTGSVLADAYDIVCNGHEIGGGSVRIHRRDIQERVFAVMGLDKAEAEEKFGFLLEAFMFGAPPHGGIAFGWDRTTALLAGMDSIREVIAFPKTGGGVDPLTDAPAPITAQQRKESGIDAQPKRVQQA
Kind of test: Assay for Asp RNA synthetase-1 from Mycobacterium tuberculosis. Further details: scale not given: direction of the effect not stated beside the values. The settings on record: 30 µM. The format is functional.
Regarding `O=C(NCc1cccs1)[C@H]1CC[C@@H]2[C@@H](CCN2c2ncccn2)O1`, the Percent Effect was 3.22%.
As for `Cc1cccc(OCCC(=O)N(C)CCNS(C)(=O)=O)c1C`, the Percent Effect was 0.299%.
On the same count and under the same terms, in the case of `CCc1ncc2c(n1)CN(Cc1nc(C)c(C)o1)CC2` it was 0.259%; in that of `NC(=O)N1CCC2(CC1)CN(c1ccsc1)C(=O)CO2`, 1.31%.
On the same count and under the same terms, the figure for `Cc1cc(C)c(CNC(=O)NCC(c2ccccc2)N(C)C)c(=O)[nH]1` (stereo not given) is 4.47%; for `CCc1nnc2n1CCN(Cc1csc(-c3ccc(C)o3)n1)C2` it is 0.544%.
`O=C(NCCC1=CCCCC1)C1CCCN(c2ccc3nncn3n2)C1` (stereo not given): the Percent Effect was -1.84%.
For `O=C1CCC2(CCN(Cc3nccs3)CC2)N1Cc1ccccc1`, the Percent Effect is -2.78%.
On to `CNc1nc(CNC(=O)Nc2ccccc2SC)cs1`, for which the Percent Effect was -0.278%.
For the molecule `CC(C)Cc1ccc(S(=O)(=O)Nc2ccc(=O)n(C)c2)cc1`, the Percent Effect worked out at 30.2%.
On to `Nc1nccc(-c2c[nH]nc2C2CCCCC2)n1`, for which the Percent Effect stood at 6.92%.
On the same count and under the same terms, the figure for `CC(C)c1nn(C)c(N(C)C)c1CNCc1ccc2c(c1)OCO2` is -1.77%; for `CCC1=N[C@@]2(CC[C@@H]3CN(S(=O)(=O)N(C)C)C[C@@H]32)C(=O)N1CC(C)C` it is 2%; for `CC1CN(C)c2ccccc2CN1C(=O)CSc1ccncc1` (stereo not given) it is 6.09%.
Same read-out and setting: in the case of `CCc1nc(CN2CCCN(c3nccs3)CC2)no1` it was 2%.
Still for that read-out and setting: the figure for `CCc1nc(CN2CCCC(N(C)Cc3cnc(C)s3)C2)no1` (stereo not given) is -0.259%.
With `CC(C)c1nc2c(n1C)CCN(CC(=O)Nc1ccc(Cl)cn1)C2`, the Percent Effect was 3.34%.
Same read-out and setting: the figure for `Cc1ccc(S(=O)(=O)N2CCOc3ccccc32)cc1C(N)=O` is 0.611%.
Same read-out and setting: in the case of `CN1CC(=O)N(c2cccc(F)c2)CC12CCNC2` (stereo not given) it was -4.35%; in that of `Cc1nc(CN2CCCC(Cn3cc(CCO)nn3)C2)c[nH]1` (stereo not given), 0.881%.
Take `CS(=O)(=O)N1CCOCC2(CN(Cc3ccsc3)CCO2)C1` (stereo not given): the Percent Effect is -4.1%.
With `Cc1ccc2cc(C(=O)NCCn3nc4ccccn4c3=O)[nH]c2c1`, the Percent Effect was -5.08%.
The same measure, in the same setting: the figure for `CN(C)CCN1CCC2(CCN(C(=O)c3ccc(F)cc3)CC2)C1=O` is 2.84%.
Regarding `CCOCCC(=O)N1CCCC(c2ncc[nH]2)C1` (stereo not given), the Percent Effect was -0.374%.
Turning to `O=C1CCC(C(=O)NCc2nn(-c3ccccc3)c3c2CCC3)CN1` (stereo not given), the Percent Effect is -2.23%.
Same read-out and setting: in the case of `COCC1CN(Cc2ccncc2)Cc2nnn(CC3CC3)c21` (stereo not given) it was 0.981%; in that of `CO[C@H]1CCN(Cc2cnn(C)c2)[C@@H]2CN(Cc3cccnc3)C[C@H]12`, 3.14%; in that of `Cc1nc(CN2C[C@@H]3CN(C(=O)c4cnccn4)C[C@@H]3C2)cs1`, -0.661%.
On the same count and under the same terms, the figure for `CCO[C@@H]1CCN(C(=O)c2cscn2)[C@@H]1Cc1cnn(C)c1` is -2.13%; for `O=C(c1ccc[nH]1)N1CCN(CC2CCOc3ccccc3C2)CC1` (stereo not given) it is 4.96%; for `CS(=O)(=O)NCC1CCCN(C(=O)c2ccc(Cl)o2)C1` (stereo not given) it is 1.23%.
In the case of `O=C1N(CCCc2ccccc2)CCCC1(O)CNCc1ccccc1` (stereo not given), the Percent Effect stood at 4.53%.
Still for that read-out and setting: in the case of `Cc1nc(C)n(C2CCCN(C(=O)c3csc(C(C)C)n3)C2)n1` (stereo not given) it was 7.62%; in that of `Cc1ccc(CNC(CN2CCN(C)CC2)c2ccccc2)cc1` (stereo not given), 3.88%.
Still for that read-out and setting: the figure for `Cc1ccccc1C(=O)NCc1ccc(N2CCNC(=O)C2)cc1` is 0.212%.
Turning to `Cc1noc([C@@]23CCO[C@@H]2CCN(C(=O)c2sccc2C)C3)n1`, the Percent Effect is -0.466%.
`O=C(c1cnc(C2CC2)s1)N1CCCCC1Cn1cccn1` (stereo not given): the Percent Effect was -8.43%.
On to `c1csc(CN2CCO[C@H]3[C@H](OCCN4CCCC4)CC[C@@H]32)n1`, for which the Percent Effect was determined as 2.94%.
As for `CC(=O)N1CCCN(C(=O)NCc2ccccn2)CC1`, the Percent Effect amounted to 3.93%.
For `Cc1cnn(CCNCC(O)COc2ccc(Cl)cc2)c1` (stereo not given), the Percent Effect is -2.57%.

In a further test the target is Shiga toxin 2 (Escherichia coli O157:H7) (UniProt P09385+P09386). In words: E. coli 0.157:H7 Shiga Toxin SOP - stx2 screening assay. The format is functional. Details: scale not given: direction of the effect not stated beside the values. The settings on record: 30 µM.
As for `O=C(NCc1cccs1)[C@H]1CC[C@@H]2[C@@H](CCN2c2ncccn2)O1`, the Percent Effect is -3.66%.
Take `Cc1cccc(OCCC(=O)N(C)CCNS(C)(=O)=O)c1C`: the Percent Effect was found to be 6.1%.
On the same count and under the same terms, in the case of `CCc1ncc2c(n1)CN(Cc1nc(C)c(C)o1)CC2` it was -23.6%; in that of `NC(=O)N1CCC2(CC1)CN(c1ccsc1)C(=O)CO2`, -21.1%; in that of `Cc1cc(C)c(CNC(=O)NCC(c2ccccc2)N(C)C)c(=O)[nH]1` (stereo not given), 23.9%.
Same read-out and setting: in the case of `CCc1nnc2n1CCN(Cc1csc(-c3ccc(C)o3)n1)C2` it was -33.1%; in that of `O=C(NCCC1=CCCCC1)C1CCCN(c2ccc3nncn3n2)C1` (stereo not given), -5.94%.
Same read-out and setting: in the case of `O=C1CCC2(CCN(Cc3nccs3)CC2)N1Cc1ccccc1` it was 13.1%; in that of `CNc1nc(CNC(=O)Nc2ccccc2SC)cs1`, 22.5%; in that of `CC(C)Cc1ccc(S(=O)(=O)Nc2ccc(=O)n(C)c2)cc1`, -23.8%.
As to `Nc1nccc(-c2c[nH]nc2C2CCCCC2)n1`, the Percent Effect is -26.9%.
On the same count and under the same terms, the figure for `CC(C)c1nn(C)c(N(C)C)c1CNCc1ccc2c(c1)OCO2` is 30.6%.
Consider `CCC1=N[C@@]2(CC[C@@H]3CN(S(=O)(=O)N(C)C)C[C@@H]32)C(=O)N1CC(C)C`, for which the Percent Effect was found to be 9.58%.
In the case of `CC1CN(C)c2ccccc2CN1C(=O)CSc1ccncc1` (stereo not given), the Percent Effect was -6.66%.
Regarding `CCc1nc(CN2CCCN(c3nccs3)CC2)no1`, the Percent Effect is -3.78%.
The same measure, in the same setting: in the case of `CCc1nc(CN2CCCC(N(C)Cc3cnc(C)s3)C2)no1` (stereo not given) it was 4.86%; in that of `CC(C)c1nc2c(n1C)CCN(CC(=O)Nc1ccc(Cl)cn1)C2`, -0.161%; in that of `Cc1ccc(S(=O)(=O)N2CCOc3ccccc32)cc1C(N)=O`, -48.3%.
On to `CN1CC(=O)N(c2cccc(F)c2)CC12CCNC2` (stereo not given), for which the Percent Effect is -4.44%.
As to `Cc1nc(CN2CCCC(Cn3cc(CCO)nn3)C2)c[nH]1` (stereo not given), the Percent Effect was -6.46%.
The same measure, in the same setting: the figure for `CS(=O)(=O)N1CCOCC2(CN(Cc3ccsc3)CCO2)C1` (stereo not given) is 7.57%.
Consider `Cc1ccc2cc(C(=O)NCCn3nc4ccccn4c3=O)[nH]c2c1`, for which the Percent Effect was -70.8%.
Same read-out and setting: in the case of `CN(C)CCN1CCC2(CCN(C(=O)c3ccc(F)cc3)CC2)C1=O` it was -5.38%; in that of `CCOCCC(=O)N1CCCC(c2ncc[nH]2)C1` (stereo not given), -22.5%.
`O=C1CCC(C(=O)NCc2nn(-c3ccccc3)c3c2CCC3)CN1` (stereo not given): the Percent Effect is -54.3%.
For the molecule `COCC1CN(Cc2ccncc2)Cc2nnn(CC3CC3)c21` (stereo not given), the Percent Effect was -28.3%.
For the molecule `CO[C@H]1CCN(Cc2cnn(C)c2)[C@@H]2CN(Cc3cccnc3)C[C@H]12`, the Percent Effect was -40.9%.
The same measure, in the same setting: in the case of `Cc1nc(CN2C[C@@H]3CN(C(=O)c4cnccn4)C[C@@H]3C2)cs1` it was 1.79%.
Still for that read-out and setting: the figure for `CCO[C@@H]1CCN(C(=O)c2cscn2)[C@@H]1Cc1cnn(C)c1` is 1.75%; for `O=C(c1ccc[nH]1)N1CCN(CC2CCOc3ccccc3C2)CC1` (stereo not given) it is -20.9%; for `CS(=O)(=O)NCC1CCCN(C(=O)c2ccc(Cl)o2)C1` (stereo not given) it is -7.98%.
Same read-out and setting: in the case of `O=C1N(CCCc2ccccc2)CCCC1(O)CNCc1ccccc1` (stereo not given) it was -10.3%; in that of `Cc1nc(C)n(C2CCCN(C(=O)c3csc(C(C)C)n3)C2)n1` (stereo not given), 4.53%; in that of `Cc1ccc(CNC(CN2CCN(C)CC2)c2ccccc2)cc1` (stereo not given), -2.09%.
With `Cc1ccccc1C(=O)NCc1ccc(N2CCNC(=O)C2)cc1`, the Percent Effect is -90.8%.
Still for that read-out and setting: in the case of `Cc1noc([C@@]23CCO[C@@H]2CCN(C(=O)c2sccc2C)C3)n1` it was -3.55%.
`O=C(c1cnc(C2CC2)s1)N1CCCCC1Cn1cccn1` (stereo not given): the Percent Effect was -18.5%.
Turning to `c1csc(CN2CCO[C@H]3[C@H](OCCN4CCCC4)CC[C@@H]32)n1`, the Percent Effect is -36.8%.
Still for that read-out and setting: the figure for `CC(=O)N1CCCN(C(=O)NCc2ccccn2)CC1` is 16.9%; for `Cc1cnn(CCNCC(O)COc2ccc(Cl)cc2)c1` (stereo not given) it is -37.4%.
